# Results taken from ChEMBL document CHEMBL3988442, “University of Dundee, Small-Polar-MMV Screening Library” (2021).
# Biological target: T1, Aspartate--tRNA(Asp/Asn) ligase (Mycobacterium tuberculosis (strain ATCC 25618 / H37Rv)) (UniProt P9WFW3)
# T1 sequence (whole entry): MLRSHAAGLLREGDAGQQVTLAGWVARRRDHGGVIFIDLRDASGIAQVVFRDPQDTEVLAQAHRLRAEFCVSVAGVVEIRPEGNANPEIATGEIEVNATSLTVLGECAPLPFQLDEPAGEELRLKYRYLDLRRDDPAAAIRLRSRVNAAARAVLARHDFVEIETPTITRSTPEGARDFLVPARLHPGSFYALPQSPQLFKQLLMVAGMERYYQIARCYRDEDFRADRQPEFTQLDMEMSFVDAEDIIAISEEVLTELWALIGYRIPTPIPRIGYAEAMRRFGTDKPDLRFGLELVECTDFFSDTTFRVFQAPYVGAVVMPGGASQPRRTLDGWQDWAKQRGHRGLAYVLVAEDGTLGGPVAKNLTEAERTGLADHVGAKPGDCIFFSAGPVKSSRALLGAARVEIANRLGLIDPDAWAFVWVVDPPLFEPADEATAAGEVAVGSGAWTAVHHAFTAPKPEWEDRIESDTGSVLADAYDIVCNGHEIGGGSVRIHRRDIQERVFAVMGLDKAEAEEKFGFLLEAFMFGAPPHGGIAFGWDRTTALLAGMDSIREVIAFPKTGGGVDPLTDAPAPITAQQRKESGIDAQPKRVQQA
# Test: Assay for Asp RNA synthetase-1 from Mycobacterium tuberculosis
# Assay type: functional
# Set-up: scale not given: in the data most compounds retested in dose-response had high values
# Conditions: 30 µM
row,Structure (SMILES),Percent Effect [%]
1,c1cnn(CC2CCCCN2Cc2cn3ccsc3n2)c1 (stereo not given),1.03
2,c1csc(-c2nc(CN3CCn4c(nnc4C4CC4)C3)co2)c1,-3.42
3,Cn1cnnc1C1CCCN(C(=O)c2ccccc2Cl)C1 (stereo not given),1.15
4,CC(=O)N1CCCN(C(=O)c2oc(Br)cc2C)CC1,-0.167
5,CCCS(=O)(=O)N1CCO[C@H]2[C@H](OCc3ccccn3)CC[C@@H]21,3.5
6,O=C(C1CCOC1)N1CC[C@@H](O)[C@@H]1Cc1ccccc1 (stereo not given in full),-2.71
7,Cc1nn(-c2ccccc2)cc1C(=O)N1CCCC(n2cccn2)C1 (stereo not given),-5.22
8,O=C(c1ccoc1)N1CC[C@H]2OCC[C@@]2(COc2ncccc2F)C1,-0.296
9,O=S(=O)(NC1=NCN(CCc2cccs2)CN1)c1ccc(F)cc1,-0.523
10,N#Cc1cccc(S(=O)(=O)N2CCCCC2CCN2CCCC2=O)c1 (stereo not given),-2.87
11,CCNC(=O)N1CCCCC1CCO (stereo not given),-3.54
12,CCC(NC(=O)CC(F)(F)F)c1ccccc1OCC(=O)N1CCCC1 (stereo not given),0.767
13,O=C(COc1ccc(C(F)(F)F)cc1)NS(=O)(=O)c1cccnc1,6.95
14,CC(O)CN(CC(=O)NC(=O)NCC(F)(F)F)c1ccccc1 (stereo not given),-7.32
15,Cn1cc(-c2cnc(N3CCOCC3)nc2)cc1C(=O)N1CCOCC1,-3.52
16,CC(CNC(=O)c1ccc(Cl)cc1I)N1CCCC1 (stereo not given),-0.881
17,CSc1ncc(C(=O)N2C[C@H]3CC[C@@H]2CN(Cc2ccccc2)C3)cn1,1.12
18,N#Cc1cccnc1NCCNC(=O)N1CCCC(C(F)(F)F)C1 (stereo not given),-0.524
19,O=C1N(CC2CC2)CCC12CCN(c1ncccn1)CC2,3.3
20,Cn1cc(CN2CC[C@@H]3[C@@H](CCC(=O)N3CCc3c[nH]cn3)C2)cn1,-1.44

row,Structure (SMILES),Percent Effect [%]
1,OC(CN1CCCCCCC1)c1ccc(F)cc1 (stereo not given),-2.26
2,CCC1(CC)Cc2ccccc2-c2nc(CN(C)C)nc(O)c21,8.36
3,COCCCN(C)C1CCCN(Cc2noc(C)n2)C1 (stereo not given),-3.09
4,O=S(=O)(NCC1CCN(c2ccccn2)CC1)c1ccccc1F,-0.51
5,CCOc1ccc(NC(=O)NCc2csc(NC)n2)cc1C,-0.262
6,CC(C)NC(=O)N1CCC2(CC(C(=O)NCc3cccnc3)=NO2)C1 (stereo not given),2.53
7,C[S+]([O-])c1nncn1CC(=O)c1ccc2c(c1)CCO2 (stereo not given),3.29
8,CCOc1c(Cl)cccc1NCc1cc(C)on1,-1.21
9,Cc1cnn(C2CCCN(C(=O)c3ccn(C)c(=O)c3)C2)c1 (stereo not given),-2.74
10,O=C(NC(Cc1ccsc1)c1nccs1)C1CCOCC1 (stereo not given),1.44
11,Cc1ccc(CN2CC[C@H]3C[C@@H](c4nc(C5CC5)cs4)O[C@@H]3C2)o1,11.7
12,CN(C)S(=O)(=O)N1CCC(Oc2ccc(C#N)cc2)CC1,0.641
13,CC(=O)c1c(F)cccc1N1CCC(CS(N)(=O)=O)CC1,-3.49
14,Cc1csc(N2CCN(Cc3cnc(C)s3)CC2C)n1 (stereo not given),3.68
15,COc1ccc(C(=O)NS(=O)(=O)c2cncc(Br)c2)cc1OC,0.457
16,CCCc1n[nH]c(C2CN(CCn3cccn3)CCO2)n1 (stereo not given),3.43
17,CN1CC2(CCN(Cc3ccoc3)CC2)COc2ccccc2S1(=O)=O,-0.268
18,Cc1nn(C)c(N(C)C)c1CNCc1ccccc1Cn1cncn1,-4.47
19,COCCNC(=O)C(C)n1cc(Br)cn1 (stereo not given),9.87
20,CNC(=O)[C@@]12CCO[C@@H]1CCN(Cc1scnc1C)C2,-0.714
